Source: PubChem
LEDGF integ inh = blockers of LEDGF/p75-dependent integrase strand transfer – biochemical, TR-FRET, high throughput, primary screen. AID 743269, 2014. HIV-1 integrase (with human LEDGF/p75). TR-FRET IN-LEDGF/p75 DNA integration, Eu/Cy5. inhibition, % at 3.7 µM. 0.64% of 370,000 active;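 active means inhibition above the screen-wide mean plus 3 SD, cut at about 13% in these data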;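 further: signal is the Cy5 over europium emission ratio at 671 and 618 nm; 0% = plate median of compound wells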
PRMT1 FP inh = PRMT1 methyltransferase inhibitors, primary screen, biochemical, fluorescence polarization; Protein arginine N-methyltransferase 1 (Homo sapiens), Q99873; recombinant PRMT1, activity-based probe fluorescence polarization; inhibition, % at 2.79 µM; 1.3% of 370,000 active;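 active means inhibition above about 21% made by adding two undisclosed values, limit read from the data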
Target sequence (Q99873 whole entry, looked up): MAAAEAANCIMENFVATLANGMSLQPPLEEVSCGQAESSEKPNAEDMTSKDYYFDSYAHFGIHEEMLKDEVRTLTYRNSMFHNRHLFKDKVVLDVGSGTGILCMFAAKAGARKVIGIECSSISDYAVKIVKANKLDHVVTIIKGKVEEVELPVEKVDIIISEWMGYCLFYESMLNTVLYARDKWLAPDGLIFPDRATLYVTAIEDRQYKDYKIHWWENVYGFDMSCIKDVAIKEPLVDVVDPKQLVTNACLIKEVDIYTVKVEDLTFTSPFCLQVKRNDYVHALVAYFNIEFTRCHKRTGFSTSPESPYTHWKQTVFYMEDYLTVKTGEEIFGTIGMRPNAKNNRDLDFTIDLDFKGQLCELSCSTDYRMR
UHRF1 MBD2 ctr = UHRF1 methylated DNA binding inhibitors, primary screen, counter-screen for MBD2 inhibitor project, biochemical, TR-FRET, human UHRF1, single concentration; inhibition, % at 4.4 µM; UHRF1 binding to methylated oligo; 0.75% of 370,000 active; in the data active means inhibition above about 21%;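 further: UHRF1 SRA domain binding a hemimethylated CpG hairpin DNA probe; 0% = median of test compound wells and 100% = reference inhibitor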
MBD2 DNA inh = inhibitors of MBD2 binding to methylated DNA, primary screen, biochemical, TR-FRET, DNA-binding domain, human; Methyl-CpG-binding domain protein 2 (Homo sapiens), Q9UBB5; MBD2 binding to methylated oligonucleotide; inhibition, % at 4.4 µM; 0.31% of 370,000 active; AID 686964, 2013; in the data active means inhibition above about 13%
PRMT1 inh conf = PRMT1 methyltransferase inhibitors, confirmation, biochemical, fluorescence polarization, triplicate. AID 687036, 2013. inhibition, % at 2.79 µM. recombinant His-PRMT1, activity-based probe fluorescence polarization. shares compounds with PRMT1 FP inh. 42% of 3,300 active;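 active means mean inhibition across replicates above the hit cutoff derived for the earlier primary screen, cut at about 22% in these data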
The depositor's hits bear a star; · = no result given. Most compounds without a hit are left out; they make up all but 2.5% or so of the library.

SMILES	LEDGF integ inh	PRMT1 FP inh	UHRF1 MBD2 ctr	MBD2 DNA inh	PRMT1 inh conf
Cn1cnnc1SCc1ccc(-c2ccc(Br)cc2)o1	-3	30*	-2	-8	3
COc1cc(NC(=O)COC(=O)CCOc2ccc(C)cc2)cc(OC)c1	-5	0	1	1	·
O=C(Nc1nc(-c2ccco2)c(-c2ccco2)s1)c1c(F)cccc1Cl	48*	54*	15	1	19
NC(=O)CC1(c2ccccc2)CCCCC1	-1	4	2	-3	·
Cc1nc(C(=O)NCCO)cc2c1[nH]c1ccccc12	7	-4	-2	-7	·
Cn1cccc1C(=O)OCC(=O)NCc1ccc2c(c1)OCO2	1	126*	-2	-3	3
Cn1c(=O)[nH]c(=O)c2c1nc(N(CCO)Cc1ccccc1)n2CCCc1ccccc1	4	9	1	4	·
CC[N+](CC)(CC)CCOc1ccc(/C=C/c2ccccc2)cc1	7	-2	19	4	·
CC(=O)Nc1ccc(S(=O)(=O)Nc2nc3ccccc3nc2Sc2nncn2C)cc1	4	25*	-1	-8	5
O=C(CSC1CC(=O)N(CCc2ccccc2)C1=O)Nc1cccc(Cl)c1 (configuration not stated)	-2	54*	-7	1	54*
CC(=O)C1C(c2ccc(OC(F)F)cc2)NC(=O)NC1(O)C(F)(F)F (configuration not stated)	4	-1	-1	-6	·
NC(=O)C1(N2CCCCC2)CCN(C(=S)Nc2ccc(S(N)(=O)=O)cc2)CC1	0	27*	3	5	36*
OCc1ccccc1-c1cnc2sc(NCc3ccc(F)cc3)nn12	-1	0	0	2	·
Cn1cnc(S(=O)(=O)Nc2ccccc2N2CCOCC2)c1	-2	0	-2	-4	·
Cc1ccc(C)c(S(=O)(=O)N2CCN(Cc3cc4c(cc3O)OCO4)CC2)c1	-9	45*	1	5	8
O=[N+]([O-])c1ccc(S(=O)(=O)N2CCSC2c2ccco2)cc1 (configuration not stated)	-5	46*	-5	-4	33*
CCc1ccc(C2C(C#N)=C(N)N(N(C)C)C3=C2C(=O)CCC3)cc1 (configuration not stated)	5	2	-5	-10	·
COC(=O)c1ccc(NCc2c(O)ccc(O)c2Br)cc1Cl	15*	82*	-1	-10	15
CC(=O)N(c1cccc(C)c1)C1SC(=O)N(c2ccccc2)C1=O (configuration not stated)	-3	32*	1	3	23*
CCOC(=O)N(CC)OC(=O)Nc1ccc(Cl)cc1	2	6	-3	-1	·
CCN(CC)S(=O)(=O)c1ccc(N2CCCC2)c(NC(=O)C2=NN(c3ccccc3)C(=O)CC2)c1	2	2	-2	-5	·
COC(=O)CNC(=O)C1Nc2ccc(OC(F)(F)F)cc2C2C=CCC12 (configuration not stated)	10	37*	-1	0	2
Cc1ccc(S(=O)(=O)/N=S(/c2ccccc2)C(C)C)cc1 (configuration not stated)	-5	35*	1	2	70*
Cc1ccc(F)cc1NC(=O)CSCc1nc2sc(C)c(C)c2c(=O)[nH]1	0	34*	-4	-5	38*
C=CCN1C(=O)N/C(=C/c2ccc(C)o2)C1=O	1	63*	-2	2	29*
SMILES	LEDGF integ inh	PRMT1 FP inh	UHRF1 MBD2 ctr	MBD2 DNA inh	PRMT1 inh conf
Nc1ccc(Cl)c(S(=O)(=O)Nc2ccc(Cl)cc2)c1	2	-8	0	-2	·
CCN(C(=O)COC(=O)/C=C/c1c(C)nn(-c2ccccc2)c1C)c1c(N)n(Cc2ccccc2)c(=O)[nH]c1=O	3	0	-2	3	·
CCOc1ccc(N2C(=O)CC(NCCNc3ccc([N+](=O)[O-])cn3)C2=O)cc1 (configuration not stated)	4	49*	1	-5	7
CCOC(=S)SCc1cn2ccc(C)cc2n1	-2	42*	-2	3	26*
Cc1nnc(SCC2=C(C(=O)O)N3C(=O)C(NC(=O)Cn4nc(C(F)F)c(Cl)c4C)C3SC2)s1 (configuration not stated)	3	28*	0	0	39*
Cc1cccc(NC(=O)Nc2nnc([C@@H]3C[C@H](O)[C@@H](CO)O3)s2)c1	-3	2	1	3	·
